# In the library only some 1.6% were active in any assay of this set; here they are far more common.
# KCNQ2 enhance: potentiators of rat KCNQ2 potassium channel. AID 2239. CHO-K1 KCNQ2, FluxOR thallium flux fluorescence; active compounds read high. O88943. hit rate 0.54% among 310,000. B-score at 10 µM;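 active means fluorescence ratio B-score at least 3 SD of library B-scores, with initial fluorescence B-score within 3 of them, cut at about 5.3 in these data; same plate scores as AID 2156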;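 further: B-score of peak minus minimum over baseline fluorescence ratio after K+ and Tl+ stimulus; positive B-score means potentiation of KCNQ2 with more thallium influx and brighter signal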
# Target sequence (O88943 whole entry, looked up): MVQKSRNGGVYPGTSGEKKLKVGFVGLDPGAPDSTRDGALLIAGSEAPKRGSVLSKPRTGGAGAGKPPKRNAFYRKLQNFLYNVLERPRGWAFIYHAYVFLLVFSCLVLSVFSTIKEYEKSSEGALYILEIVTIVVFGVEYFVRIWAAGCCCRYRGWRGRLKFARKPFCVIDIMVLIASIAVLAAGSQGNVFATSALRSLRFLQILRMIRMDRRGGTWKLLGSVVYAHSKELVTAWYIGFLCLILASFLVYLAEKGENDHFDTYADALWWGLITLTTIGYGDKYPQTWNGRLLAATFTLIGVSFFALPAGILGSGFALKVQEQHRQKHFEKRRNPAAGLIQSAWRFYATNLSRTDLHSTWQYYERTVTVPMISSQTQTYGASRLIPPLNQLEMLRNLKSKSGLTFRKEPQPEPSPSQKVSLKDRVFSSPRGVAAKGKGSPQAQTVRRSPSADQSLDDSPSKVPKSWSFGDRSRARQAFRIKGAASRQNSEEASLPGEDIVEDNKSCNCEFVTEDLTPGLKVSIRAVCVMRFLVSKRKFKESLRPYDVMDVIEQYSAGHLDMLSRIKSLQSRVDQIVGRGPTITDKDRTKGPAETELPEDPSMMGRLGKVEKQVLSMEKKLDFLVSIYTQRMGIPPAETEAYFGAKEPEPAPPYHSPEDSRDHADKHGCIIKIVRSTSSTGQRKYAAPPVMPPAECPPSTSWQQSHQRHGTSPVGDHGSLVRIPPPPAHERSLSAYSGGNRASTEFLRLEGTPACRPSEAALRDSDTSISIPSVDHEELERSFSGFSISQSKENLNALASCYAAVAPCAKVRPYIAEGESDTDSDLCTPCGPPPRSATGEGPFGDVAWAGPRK
# KCNQ2 inh: inhibitors of rat KCNQ2 potassium channel; O88943; CHO-K1 KCNQ2, FluxOR thallium flux, 20 min; active compounds read low; hit rate 1.1% among 310,000; AID 2156; B-score at 10 µM;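 active means fluorescence ratio B-score at most minus 3 library SDs, with starting brightness B-score within 2 library SDs, cut at about -5.5 in these data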
# Numbers without * were called inactive; i = inactive; · = not tested or not shown.
SMILES,KCNQ2 enhance,KCNQ2 inh
CC(=O)N1CCN(C(=O)c2ccc(NS(=O)(=O)c3ccc4[nH]c(=O)[nH]c4c3)cc2)CC1,·,i
Cc1ccc(Cn2ncc3c(N4CCN(Cc5ccc(Cl)cc5)CC4)ncnc32)cc1,·,i
Nc1c(C(=O)NCc2ccc(Cl)cc2)sc2nc3c(c(C(F)(F)F)c12)CCC3,-6.07,-6.07*
COc1ccc(-c2cc(C(=O)Nc3ccc(Cl)cc3Cl)c3ccccc3n2)cc1OC,·,i
Cc1ccc(S(=O)(=O)N2CCC(=O)N(C(COCc3cccc(C)c3)Cc3ccccc3)CC2)cc1 (centres undefined),-6.45,-6.45*
CCOC(=O)C(C)Oc1ccc(NC(=O)C(Cl)Cl)cc1 (centres undefined),·,i
CN(C)c1cccc(C(=O)OC(C(=O)Nc2ccc(Cl)cc2C(F)(F)F)c2ccccc2)c1 (centres undefined),-8,-8*
CCc1ccc(-c2cn3c(n2)SCC3)cc1,·,i
Cc1ccccc1NC1=NC(=S)N(c2ccccc2)C12CCOC(C)(C)C2 (centres undefined),0.22,i
COCCNC(=O)C(c1ccncc1)N(C(=O)c1sc(C)nc1C)c1cccc(C)c1 (centres undefined),·,i
CCC(=O)c1cn([C@H](CCC(OC)OC)CC(=O)OC(C)(C)C)cc1CC,·,i
CCCCN(C)Cc1c(O)ccc2c(=O)c(-c3ccccc3OC)coc12,·,i
Cc1ccc(S(=O)(=O)Nc2ccsc2C#N)cc1,·,i
Cc1ccccc1N1CCN(c2ncnc3c2cnn3Cc2ccc(Cl)cc2)CC1,-5.72,-5.72*
Fc1cccc(Cc2noc(CN3CCC(c4ccncc4)CC3)n2)c1,·,i
CCOC(=O)C1CCN(C(=O)c2ccc(N(C)S(=O)(=O)c3ccc(OC)cc3)cc2)CC1,·,i
CCN(CCO)c1ccc(NC(=S)Nc2cccc(S(=O)(=O)N(C)C)c2)cc1,-6.73,-6.73*
CCOc1ccc(CN2C(=O)c3ccccc3C2=O)cc1C(=O)N1CCC(C(N)=O)CC1,0.07,i
Cc1nn(CC(=O)Nc2nnc(C(C)C)s2)c(=O)c2ccccc12,·,i
Cc1ccccc1CN(C)C(=O)CNC(=O)c1ccc2ccccc2c1,·,i
CC1(C)Cc2c(C#N)c(N3CCCC3)nc(-c3ccco3)c2CO1,-9.09,-9.09*
CCn1c(-c2cc(-c3cc(OC)ccc3OC)nc3ccccc23)n[nH]c1=S,·,i
Cc1cccc(C(=O)OCN2C(=O)c3ccccc3C2=O)c1[N+](=O)[O-],·,i
C/C(=N\OCC(=O)Nc1c(C)cc(C)cc1C)c1ccc2c(c1)OCCO2,8.08*,i
CCN1C(=O)/C(=C/c2ccc(C)s2)SC1=Nc1ccc(OC)cc1,-6.31,-6.31*
SMILES,KCNQ2 enhance,KCNQ2 inh
CNC(=O)c1ccccc1NC(=O)C1CC(=O)N(C(C)C)C1 (centres undefined),0.42,i
O=c1c2ccccc2nc2n1CC/C2=C\N1CCN(c2ccc([N+](=O)[O-])cc2)CC1,·,i
CCN1CCN(CCCNC(=O)CNC(=O)c2nn(-c3ccc(OC)cc3OC)c(=O)c3ccccc23)CC1,0.61,i
CN(C)CCCNC(=O)c1ccccn1,0.35,i
N/C(=N\OC(=O)c1cccc2ccccc12)c1ccc(Br)cc1,-5.61,-5.61*
CCOc1ccccc1C(=O)NC(C(=O)NCc1ccccc1OC)C(C)C (centres undefined),-6.23,-6.23*
O=C(NN1CCOCC1)c1ccc(Cl)s1,1.8,i
CC(=O)Nc1ccc(CN2CCCC(C(=O)c3ccc(C(F)(F)F)cc3)C2)cc1 (centres undefined),·,i
O=C(Cc1ccc(Cl)cc1)Nc1ccc(Br)cc1,3.19,i
COC(=O)CSc1nnc(CNc2ccc(Cl)cc2)n1-c1ccccc1,-5.75,-5.75*
COc1cc(C2NC(=O)NC(c3ccccc3)=C2C(C)=O)c(Br)c(Br)c1O (centres undefined),2,i
Cc1ccc2c(c1)N(CC(=O)NCCCN1CCOCC1)C(=O)C(C(C)C)O2 (centres undefined),0.34,i
COc1cc2c(cc1OC)C(COc1ccc([N+](=O)[O-])cc1)N(C(C)=O)CC2 (centres undefined),·,i
COc1ccc(-c2nc(NC(=O)c3[nH]c(C)c(C(C)=O)c3C)sc2C)cc1,-6.47,-6.47*
O=[N+]([O-])c1ccccc1COc1ccc(Cl)c2cccnc12,·,i
CC(C)(C)c1ccc(NC(=O)N2CCCN(c3c(Cl)cncc3Cl)CC2)cc1,1.28,i
CC(C)(C)c1cc(NC(=O)CSc2nncs2)n(-c2ccccc2)n1,0.06,i
Clc1nc(CN2CCCCC2)nc2sc3c(c12)CCC3,0.77,i
CN(C)CCN(C(=O)c1ccc2c(c1)OCCO2)c1nc2cc3c(cc2s1)OCO3,·,i
Cc1cc(C)n(-c2nc3ccccc3c(=O)n2OCC(=O)Nc2c(C)cccc2C)n1,-6.05,-6.05*

# Source: PubChem BioAssay
